High-throughput results from PubChem BioAssay.
IL-1B inflam inh = qHTS for Inhibitors of Inflammasome Signaling: IL-1-beta AlphaLISA Primary Screen; THP-1 LPS/ATP IL-1B secretion, AlphaLISA, 16 h; hits give low values; activity change, % at 57.5 µM; hit rate 4.7% among 360,000; AID 743279, 2014; in the data active = activity change below about -50%; inconclusive = mostly about -30% to -49%; note: % is set by controls: 0 for no effect and ±100 for the full control effect
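Secreted IL-1B measured by AlphaLISA bead assay after 16 h compound exposure of THP-1 cells; compounds (final up to 57.5 uM) added 1 h before LPS (250 ng/mL) and ATP (1.25 mM) stimulation; lower signal means less secretion.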
ATXN2 expr inh = Primary qHTS for Inhibitors of ATXN expression; HEK-293 ATXN2-luciferase reporter, luminescence, 24 h; Potency, µM (highest dose often 57 µM), for inactives: at the highest dose activity change, negative = inhibition, usual class: inhibitors; hit rate 0.72% among 360,000; AID 1745845, 2022; note: potency is the fitted concentration of half-maximal effect; % is set by controls: 0 for no effect and ±100 for the full control effect; nearly all actives have a fitted effect of over 55% in size
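qHTS (up to 57 uM final) was run with 24 h compound exposure of reporter cells at 37 °C. Each well was multiplexed: SteadyGlo luminescence measured ATXN2-luciferase expression after a fluorogenic Gly-Phe-AFC viability readout (25 uM final).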
DRD3 antagonist = qHTS of D3 Dopamine Receptor Antagonist: qHTS. D(3) dopamine receptor (Homo sapiens), P35462. max response, negative = inhibition, %. D3R cells, DiscoveRx beta-arrestin luminescence, antagonist mode; hits give low values. hit rate 2.5% among 360,000. AID 652054, 2013; in the data active = max response below about -50%; inconclusive = no clear call, values can overlap the other calls; note: % is set by controls: 0 for no effect and ±100 for the full control effect
Target sequence (P35462 whole entry, looked up): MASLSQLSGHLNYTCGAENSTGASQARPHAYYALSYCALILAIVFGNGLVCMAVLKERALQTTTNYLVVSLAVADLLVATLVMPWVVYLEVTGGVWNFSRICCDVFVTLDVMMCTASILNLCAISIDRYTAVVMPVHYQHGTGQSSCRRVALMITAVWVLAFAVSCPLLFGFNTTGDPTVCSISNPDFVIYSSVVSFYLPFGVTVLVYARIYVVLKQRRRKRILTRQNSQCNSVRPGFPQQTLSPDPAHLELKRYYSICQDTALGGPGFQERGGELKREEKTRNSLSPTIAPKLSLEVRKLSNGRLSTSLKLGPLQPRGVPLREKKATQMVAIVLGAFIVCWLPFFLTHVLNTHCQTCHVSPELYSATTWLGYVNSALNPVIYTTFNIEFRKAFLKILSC
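Cells expressing the human receptor were seeded at 1500 cells/well, incubated overnight at 37 degrees C in 5% CO2, then exposed to library compounds with dopamine controls for 90 minutes at 37 degrees C before luminescent detection.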
S2 tox = Viability Counterscreen for Primary qHTS for Inhibitors of ATXN expression | hit rate 0.49% among 400,000 | S2 cells (HEK-293 line with an ATXN2-luciferase reporter) viability, CellTiter-Fluor protease fluorescence, 24 h | AID 651635, 2014 | Potency, µM (doses to about 56.7 µM), actives largely listed as cytotoxic; note: potency is the fitted concentration of half-maximal effect; nearly all actives have a fitted effect of over 40% in size
Integrin act MD = qHTS for Activators of Integrin-Mediated Alleviation for Muscular Dystrophy. alpha7betagal myoblasts, beta-gal FDG fluorescence, 48 h. Potency, µM (highest dose often 38.3 µM), inactives show top-dose activation, actives largely listed as activators. hit rate 0.064% among 350,000. AID 624291, 2012;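 note: potency is the fitted concentration of half-maximal effect; 100% = response of the positive control SU9516; nearly all actives have a fitted effect of over 60% in size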
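Alpha7betagal+/- myoblasts (passage 13) were plated 16-24 hr, then exposed to compounds (1:260 dilution of DMSO stock) for 48 hours at 37C. After MPER lysis, β-galactosidase reporter activity was read as FDG fluorescence (ex 480/em 540) after 30 minutes.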
DRD3 agonist = qHTS of D3 Dopamine Receptor Agonist: qHTS; D(3) dopamine receptor (Homo sapiens), P35462; D3R DiscoveRx beta-arrestin cells, luminescence, 90 min; max activation, %; hit rate 0.58% among 410,000; in the data active = max activation above about 30%; note: 0% is about no effect
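Cells at 1500/well, incubated overnight, then treated with pinned compounds (dopamine as control) for 90 min at 37 degrees C. DiscoveRx reagent added for 30 - 60 minutes at room temperature; luminescence read.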
Numbers without * were called inactive; i = inactive; ? = inconclusive; nt = not tested or not shown; [ ] = another dose, or the depositor's remark. The list is not random: actives were taken first. Their share in the collection is about 7%. Unless noted, calls come from the whole dose curve; as a rule, active = well fitted curve in the direction sought with a large enough effect; inconclusive = small, poorly fitted or top-dose-only effect, or another doubt; inactive = no such curve, though single readings can be large; an effect the other way counts as inactive or inconclusive.

SMILES | IL-1B inflam inh | ATXN2 expr inh | DRD3 antagonist | S2 tox | Integrin act MD | DRD3 agonist
O=C(/C=C/Nc1ccc([N+](=O)[O-])cc1Br)c1cccc2ccccc12 | -11.4 | 95.1% | -1.8 | i | 18.2% | -9.3
CC(C)OCCCN(C)C1CCN(S(=O)(=O)c2csc(C(N)=O)c2)CC1 | 3.1 | -2.7% | -8.4 | i | -14.8% | -6.1
CCOC(=O)c1c(C)[nH]c(C(=O)COC(=O)c2[nH]c(C)c(C(C)=O)c2C)c1C | 24.8 | -38.3% | 15.9 | i | 6.5%[7.66 µM] | 37.2*
N#C/C(=C(/O)COC(=O)c1ccc(Cl)c(S(=O)(=O)N2CCOCC2)c1)c1nc2ccccc2[nH]1 | 6.2 | 4.1% | 8.9 | i | -15.9% | 5.1
COc1ccccc1C(NC(=O)C1CCN(CCOc2ccc(Cl)cc2)CC1)c1ccccn1 (stereo not drawn) | nt | -22.2% | -77.8* | ? | nt | -8.3
COc1ccc(-c2noc(CCCCC(=O)N3CCN(c4cc(C)ccc4C)CC3)n2)cc1 | 14.1 | 0.0% | 100.5 | i | -8.4% | 52.9*
O=C(c1ccccc1)N1CCSC1=S | -7.8 | -0.9% | 19.8 | i | 0.0% | 3.5
CCOC(=O)N1CCC(Nc2c(Nc3ccc(F)cc3)c(=O)c2=O)CC1 | 30.7 | -14.5% | -89.5* | ? | -55.3% | -8.4
CCCCCCC(=O)N(O)C1CC(=O)N(Cc2ccccc2)C1=O (stereo not drawn) | -87.5* | 0.0% | -4.6 | i | 11.4% | -1.1
COc1ccc2c(c1)CCc1sc(NC(=O)c3ccc(C)cc3)nc1-2 | -55.3* | -11.9% | -10.4 | i | 2.6% | -10.1
CCCCN(CC)CCNC(=O)CCC(=O)Nc1ccc2nc(N3CCN(C)CC3)cc(C)c2c1 | ? | -20.1% | -57.0* | i | 3.3% | 1.5
Cc1ccc(C(c2nnnn2Cc2cccs2)N2CCN(C(=O)c3ccco3)CC2)cc1 (stereo not drawn) | ? | -9.8% | -51.7* | i | 12.4% | -4.8
O=C(NCCc1ccc(Cl)cc1)C1CCC(CNc2nc(=S)[nH]c3ccccc23)CC1 (stereo not drawn) | -2.9 | -35.9% | -13.3 | i | 26.2% | -5.1
COc1ccc2sc(N(CCN(C)C)C(=O)/C=C/c3cccs3)nc2c1 | -95.2* | nt | -86.0* | ? | -57.7% | -17.0
CCSc1nsc(NC(=O)Nc2ccc(F)cc2F)n1 | -90.5* | nt | 35.2 | ? | ? | 4.5
COc1ccccc1OCC(=O)OC/C(O)=C(\C#N)c1nc2ccccc2[nH]1 | 44.1 | nt | 12.8 | 3.16µM* | -63.8% | -0.4
Nc1c(-c2ccccc2)c(CN2CCOCC2)nn1-c1cccc([N+](=O)[O-])c1 | -6.1 | -1.5% | 13.6 | ? | -7.4% | 2.1
Cc1ccc(N2CCN(CC3CC=CCC3)CC2)cc1 (stereo not drawn) | -14.4 | -9.1% | -141.4* | i | 26.8% | -39.1
Cc1nc2ccc(C(=O)Nc3cccc(OCC(=O)N(C)C)c3)cn2c1N(C)CC1CCCCC1 | -50.9* | ? | 59.7 | nt | nt | 3.1
Cn1c(=O)c2c(nc(Oc3ccccc3Cl)n2C)n(C)c1=O | 6.5 | 5.4% | -25.3 | i | 12.8% | -5.0
CCOC(=O)c1cnc2c(C)c(C)ccc2c1Nc1ccc(S(=O)(=O)Nc2ncccn2)cc1 | -92.7* | 13.0% | -3.3 | i | -8.5% | -1.5
N#CC1(Cc2ccccc2Cl)c2ccccc2C=CN1C(=O)c1ccccc1 (stereo not drawn) | -0.7 | ? | 18.3 | ? | 1.9% | 6.6
COC(=O)c1ccc([C@H]2CC(=O)O2)cc1 | -95.6* | -38.7% | -11.0 | i | -42.9% | -19.9
